Key:
Test in all cases: DAPPL (digital affinity profiling via proximity ligation, sequencing); 10 mM Tris-HCl pH 7.5, 50 mM NaCl, 1 mM DTT, 4% glycerol, room temperature, 30 min; GST-TFs on glutathione beads, 16-mer random dsDNA library, 0.1% formaldehyde crosslink after washing; high values mean tight binding
Details in all cases: protein: recombinant; tags: N-terminal GST; dsDNA, one strand shown
FLI1 = molecular target: T1, FLI1 (Homo sapiens, UniProt Q01543 1-452)
T1 sequence: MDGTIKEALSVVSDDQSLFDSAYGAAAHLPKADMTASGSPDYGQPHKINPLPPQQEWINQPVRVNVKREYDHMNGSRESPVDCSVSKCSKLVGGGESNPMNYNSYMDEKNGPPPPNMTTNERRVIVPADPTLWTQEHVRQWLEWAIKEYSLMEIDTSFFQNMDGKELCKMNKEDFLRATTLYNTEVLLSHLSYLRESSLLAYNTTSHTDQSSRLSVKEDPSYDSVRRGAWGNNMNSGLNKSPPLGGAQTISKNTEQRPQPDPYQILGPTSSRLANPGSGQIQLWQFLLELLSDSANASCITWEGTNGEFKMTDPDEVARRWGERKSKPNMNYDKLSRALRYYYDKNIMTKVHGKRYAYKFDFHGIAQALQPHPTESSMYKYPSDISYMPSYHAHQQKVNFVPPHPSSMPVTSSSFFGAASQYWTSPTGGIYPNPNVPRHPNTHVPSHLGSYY
Summary of the method: (§1)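 Each value of binding signal is a hexamer's read frequency for a factor divided by the same hexamer's frequency in the tag-only sample. Barcoded, bead-captured GST fusions of human transcription factors made in yeast were pooled with that sample and incubated with 200 nmole of a random double-stranded 16-mer DNA library in Tris/NaCl/DTT/glycerol buffer at room temperature for 30 min. Washing, 0.1% formaldehyde crosslinking, proximity ligation, PCR and Illumina NextSeq500 sequencing followed.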

ELK1 = molecular target: T2, ELK1 (Homo sapiens, UniProt P19419 1-428)
T2 sequence: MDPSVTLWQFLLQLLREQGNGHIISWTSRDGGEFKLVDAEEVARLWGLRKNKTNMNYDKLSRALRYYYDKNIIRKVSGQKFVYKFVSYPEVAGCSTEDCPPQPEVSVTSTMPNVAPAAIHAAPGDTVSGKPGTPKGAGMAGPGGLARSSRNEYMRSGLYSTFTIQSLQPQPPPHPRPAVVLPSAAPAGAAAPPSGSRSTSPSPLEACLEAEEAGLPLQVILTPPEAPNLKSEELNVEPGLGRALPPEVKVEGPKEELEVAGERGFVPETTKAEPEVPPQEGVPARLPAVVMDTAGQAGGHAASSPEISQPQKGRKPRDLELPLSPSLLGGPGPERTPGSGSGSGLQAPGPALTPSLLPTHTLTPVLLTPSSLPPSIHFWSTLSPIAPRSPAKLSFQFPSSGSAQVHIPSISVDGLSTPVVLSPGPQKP
Summary of the method: as §1

GABPA = molecular target: T3, GABPA (Homo sapiens, UniProt Q06546 1-454)
T3 sequence: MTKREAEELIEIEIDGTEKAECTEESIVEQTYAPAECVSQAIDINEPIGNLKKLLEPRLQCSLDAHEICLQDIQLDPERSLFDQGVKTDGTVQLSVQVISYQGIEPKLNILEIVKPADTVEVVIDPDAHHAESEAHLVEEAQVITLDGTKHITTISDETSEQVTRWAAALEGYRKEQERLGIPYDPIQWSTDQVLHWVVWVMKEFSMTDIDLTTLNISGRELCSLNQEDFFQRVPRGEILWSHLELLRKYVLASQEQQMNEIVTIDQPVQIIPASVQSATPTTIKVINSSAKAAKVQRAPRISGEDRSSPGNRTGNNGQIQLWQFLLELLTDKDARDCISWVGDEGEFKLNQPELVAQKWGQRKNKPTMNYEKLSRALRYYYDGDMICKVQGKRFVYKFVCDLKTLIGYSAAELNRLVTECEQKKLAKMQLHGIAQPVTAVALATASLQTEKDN
Summary of the method: as §1

ERG = molecular target: T4, ERG (Homo sapiens, UniProt P11308 1-479)
T4 sequence: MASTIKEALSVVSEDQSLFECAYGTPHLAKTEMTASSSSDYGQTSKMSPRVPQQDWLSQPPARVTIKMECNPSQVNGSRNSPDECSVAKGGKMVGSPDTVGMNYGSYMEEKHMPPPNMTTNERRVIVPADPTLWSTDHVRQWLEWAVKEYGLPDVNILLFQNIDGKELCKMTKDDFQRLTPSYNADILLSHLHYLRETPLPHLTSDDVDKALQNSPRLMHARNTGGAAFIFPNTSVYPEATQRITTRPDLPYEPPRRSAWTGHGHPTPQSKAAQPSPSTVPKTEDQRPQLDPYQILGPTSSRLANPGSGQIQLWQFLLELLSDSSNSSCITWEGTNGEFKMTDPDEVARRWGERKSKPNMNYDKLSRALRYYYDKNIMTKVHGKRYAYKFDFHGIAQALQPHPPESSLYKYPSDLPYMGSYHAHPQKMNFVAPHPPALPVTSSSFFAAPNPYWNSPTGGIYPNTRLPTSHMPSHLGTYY
Summary of the method: as §1

ELF1 = ELF1 (Homo sapiens, UniProt P32519 1-619)
Sequence of ELF1 (P32519 whole entry): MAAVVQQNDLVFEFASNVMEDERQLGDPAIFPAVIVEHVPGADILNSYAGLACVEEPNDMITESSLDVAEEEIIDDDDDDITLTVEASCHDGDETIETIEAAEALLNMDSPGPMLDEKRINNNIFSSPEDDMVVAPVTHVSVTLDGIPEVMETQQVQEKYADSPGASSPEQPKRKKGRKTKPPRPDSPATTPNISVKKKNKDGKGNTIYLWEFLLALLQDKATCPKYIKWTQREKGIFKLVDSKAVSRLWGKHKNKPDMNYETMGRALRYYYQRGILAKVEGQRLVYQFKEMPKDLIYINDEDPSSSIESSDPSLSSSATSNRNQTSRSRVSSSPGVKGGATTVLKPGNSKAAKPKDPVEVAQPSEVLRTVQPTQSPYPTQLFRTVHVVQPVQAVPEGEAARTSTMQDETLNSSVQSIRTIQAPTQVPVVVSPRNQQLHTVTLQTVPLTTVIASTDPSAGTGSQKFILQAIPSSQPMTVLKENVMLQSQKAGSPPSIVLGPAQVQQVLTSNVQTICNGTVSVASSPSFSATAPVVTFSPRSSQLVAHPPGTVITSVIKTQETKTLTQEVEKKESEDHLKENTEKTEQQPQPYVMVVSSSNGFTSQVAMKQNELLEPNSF
Summary of the method: as §1

EHF = molecular target: T5, EHF (Homo sapiens, UniProt Q9NZC4 1-300)
T5 sequence: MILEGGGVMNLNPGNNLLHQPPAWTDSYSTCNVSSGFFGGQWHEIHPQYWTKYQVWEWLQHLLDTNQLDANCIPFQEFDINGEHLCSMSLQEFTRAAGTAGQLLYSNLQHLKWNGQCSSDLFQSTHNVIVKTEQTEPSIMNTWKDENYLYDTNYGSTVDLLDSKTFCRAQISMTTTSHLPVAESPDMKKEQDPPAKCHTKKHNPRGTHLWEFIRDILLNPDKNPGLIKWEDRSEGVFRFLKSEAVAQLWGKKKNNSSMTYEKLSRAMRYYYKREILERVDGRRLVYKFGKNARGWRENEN
Summary of the method: as §1

SPI1 = SPI1 (Homo sapiens, UniProt P17947 1-270)
Summary of the method: as §1

SPIB = SPIB (Homo sapiens, UniProt Q01892 1-262)
Sequence of SPIB (Q01892 whole entry): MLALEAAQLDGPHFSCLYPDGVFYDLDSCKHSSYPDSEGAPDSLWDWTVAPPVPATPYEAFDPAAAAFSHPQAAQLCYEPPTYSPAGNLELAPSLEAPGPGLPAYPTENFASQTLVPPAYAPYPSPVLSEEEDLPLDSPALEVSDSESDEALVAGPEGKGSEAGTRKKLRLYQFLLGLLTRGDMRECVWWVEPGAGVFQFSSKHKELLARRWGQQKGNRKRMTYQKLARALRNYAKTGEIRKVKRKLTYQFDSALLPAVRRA
Summary of the method: as §1

ELK3 = molecular target: T6, ELK3 (Homo sapiens, UniProt P41970 1-407)
T6 sequence: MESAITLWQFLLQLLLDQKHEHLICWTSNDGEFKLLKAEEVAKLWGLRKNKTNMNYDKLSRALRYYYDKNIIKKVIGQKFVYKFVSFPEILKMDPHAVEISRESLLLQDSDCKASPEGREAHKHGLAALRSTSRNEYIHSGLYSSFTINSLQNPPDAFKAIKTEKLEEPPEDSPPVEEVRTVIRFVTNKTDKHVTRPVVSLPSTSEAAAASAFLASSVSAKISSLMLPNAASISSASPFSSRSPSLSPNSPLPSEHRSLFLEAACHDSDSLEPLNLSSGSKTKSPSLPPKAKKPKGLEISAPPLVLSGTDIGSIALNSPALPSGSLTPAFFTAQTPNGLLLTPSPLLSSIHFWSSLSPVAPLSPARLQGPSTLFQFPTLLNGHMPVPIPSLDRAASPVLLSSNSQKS
Summary of the method: as §1

FEV = molecular target: T7, FEV (Homo sapiens, UniProt Q99581 1-238)
T7 sequence: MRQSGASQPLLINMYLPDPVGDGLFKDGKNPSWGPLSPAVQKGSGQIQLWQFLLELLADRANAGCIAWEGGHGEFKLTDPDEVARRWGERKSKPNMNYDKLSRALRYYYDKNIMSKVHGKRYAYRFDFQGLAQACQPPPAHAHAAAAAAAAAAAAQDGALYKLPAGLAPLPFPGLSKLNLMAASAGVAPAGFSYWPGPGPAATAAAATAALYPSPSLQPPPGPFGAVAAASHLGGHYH
Summary of the method: as §1

ETV5 = ETV5 (Homo sapiens, UniProt P41161 1-510)
Sequence of ETV5 (P41161 whole entry): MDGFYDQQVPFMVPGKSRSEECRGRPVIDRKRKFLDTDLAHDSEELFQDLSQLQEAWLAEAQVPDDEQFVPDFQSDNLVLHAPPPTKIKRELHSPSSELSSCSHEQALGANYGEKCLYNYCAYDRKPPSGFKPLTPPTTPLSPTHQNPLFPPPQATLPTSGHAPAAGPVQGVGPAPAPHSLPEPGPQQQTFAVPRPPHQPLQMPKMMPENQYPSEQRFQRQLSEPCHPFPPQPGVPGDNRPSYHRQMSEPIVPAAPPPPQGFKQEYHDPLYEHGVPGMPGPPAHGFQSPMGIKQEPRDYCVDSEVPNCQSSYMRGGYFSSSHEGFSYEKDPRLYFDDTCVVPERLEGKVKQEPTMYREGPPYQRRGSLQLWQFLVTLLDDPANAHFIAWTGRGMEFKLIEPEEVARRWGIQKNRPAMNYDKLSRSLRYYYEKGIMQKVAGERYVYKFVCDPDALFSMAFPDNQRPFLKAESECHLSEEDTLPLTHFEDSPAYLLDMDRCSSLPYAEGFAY
Summary of the method: as §1

SPIC = molecular target: T8, SPIC (Homo sapiens, UniProt Q8N5J4 1-248)
T8 sequence: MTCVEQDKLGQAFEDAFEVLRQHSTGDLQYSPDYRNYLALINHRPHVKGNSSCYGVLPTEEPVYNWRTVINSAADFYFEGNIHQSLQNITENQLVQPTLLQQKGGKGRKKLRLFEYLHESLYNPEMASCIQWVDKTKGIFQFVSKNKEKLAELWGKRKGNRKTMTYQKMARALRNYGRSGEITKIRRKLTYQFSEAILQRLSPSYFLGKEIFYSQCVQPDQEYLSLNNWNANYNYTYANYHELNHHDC
Summary of the method: as §1

ELF4 = ELF4 (Homo sapiens, UniProt Q99607 1-663)
Sequence of ELF4 (Q99607 whole entry): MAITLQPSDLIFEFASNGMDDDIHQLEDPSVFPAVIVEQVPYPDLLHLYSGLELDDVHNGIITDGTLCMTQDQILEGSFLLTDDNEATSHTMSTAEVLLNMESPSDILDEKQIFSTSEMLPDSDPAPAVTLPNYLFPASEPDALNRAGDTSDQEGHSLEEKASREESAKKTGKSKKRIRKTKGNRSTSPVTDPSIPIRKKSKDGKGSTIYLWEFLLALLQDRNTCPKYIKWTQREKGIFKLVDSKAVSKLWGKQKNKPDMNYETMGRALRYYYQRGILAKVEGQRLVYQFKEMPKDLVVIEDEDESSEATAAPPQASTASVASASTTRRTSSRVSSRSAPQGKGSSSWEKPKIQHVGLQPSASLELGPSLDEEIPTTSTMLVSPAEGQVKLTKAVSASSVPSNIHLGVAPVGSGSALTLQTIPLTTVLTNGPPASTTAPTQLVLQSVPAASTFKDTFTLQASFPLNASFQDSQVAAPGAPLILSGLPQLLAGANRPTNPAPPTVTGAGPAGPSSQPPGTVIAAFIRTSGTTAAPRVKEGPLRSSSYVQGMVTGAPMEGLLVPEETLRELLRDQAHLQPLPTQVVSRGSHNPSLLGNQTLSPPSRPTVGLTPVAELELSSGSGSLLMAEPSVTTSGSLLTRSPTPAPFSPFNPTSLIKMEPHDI
Summary of the method: as §1

ELK4 = molecular target: T9, ELK4 (Homo sapiens, UniProt P28324-2 1-405)
T9 sequence: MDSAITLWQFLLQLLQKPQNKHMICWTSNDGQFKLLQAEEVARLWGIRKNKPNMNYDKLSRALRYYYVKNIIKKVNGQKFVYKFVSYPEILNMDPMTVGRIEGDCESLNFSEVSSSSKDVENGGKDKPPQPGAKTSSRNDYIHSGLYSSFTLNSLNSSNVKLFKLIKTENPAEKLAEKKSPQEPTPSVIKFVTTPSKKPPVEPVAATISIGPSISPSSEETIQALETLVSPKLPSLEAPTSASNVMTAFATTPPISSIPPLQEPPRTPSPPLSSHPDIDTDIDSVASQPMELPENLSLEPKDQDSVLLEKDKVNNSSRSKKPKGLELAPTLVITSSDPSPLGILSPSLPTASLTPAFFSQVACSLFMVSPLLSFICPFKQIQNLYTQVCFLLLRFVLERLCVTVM
Summary of the method: as §1

ETV2 = molecular target: T10, ETV2 (Homo sapiens, UniProt O00321 1-342)
T10 sequence: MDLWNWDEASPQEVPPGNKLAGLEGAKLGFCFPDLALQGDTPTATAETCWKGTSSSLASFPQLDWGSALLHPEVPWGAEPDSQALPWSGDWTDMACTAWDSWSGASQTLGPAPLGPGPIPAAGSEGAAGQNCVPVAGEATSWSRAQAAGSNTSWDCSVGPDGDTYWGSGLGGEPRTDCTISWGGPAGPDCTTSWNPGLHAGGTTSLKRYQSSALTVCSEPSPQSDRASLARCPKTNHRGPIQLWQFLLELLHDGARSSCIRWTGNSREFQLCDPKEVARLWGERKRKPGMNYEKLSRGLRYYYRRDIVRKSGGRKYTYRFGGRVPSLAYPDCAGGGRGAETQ
Summary of the method: as §1

ELF3 = molecular target: T11, ELF3 (Homo sapiens, UniProt P78545 1-371)
T11 sequence: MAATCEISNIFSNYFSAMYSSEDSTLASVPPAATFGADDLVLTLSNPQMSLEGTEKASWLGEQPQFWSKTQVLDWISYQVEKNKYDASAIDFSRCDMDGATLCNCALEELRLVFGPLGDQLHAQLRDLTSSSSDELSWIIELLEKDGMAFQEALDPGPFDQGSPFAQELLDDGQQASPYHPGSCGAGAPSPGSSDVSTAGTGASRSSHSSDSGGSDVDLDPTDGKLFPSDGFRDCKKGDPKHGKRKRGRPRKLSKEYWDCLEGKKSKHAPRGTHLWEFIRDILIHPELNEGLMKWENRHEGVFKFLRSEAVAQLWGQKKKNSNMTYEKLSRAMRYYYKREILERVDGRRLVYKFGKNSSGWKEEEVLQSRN
Summary of the method: as §1

ETV1 = ETV1 (Homo sapiens, UniProt P50549 1-477)
Sequence of ETV1 (P50549 whole entry): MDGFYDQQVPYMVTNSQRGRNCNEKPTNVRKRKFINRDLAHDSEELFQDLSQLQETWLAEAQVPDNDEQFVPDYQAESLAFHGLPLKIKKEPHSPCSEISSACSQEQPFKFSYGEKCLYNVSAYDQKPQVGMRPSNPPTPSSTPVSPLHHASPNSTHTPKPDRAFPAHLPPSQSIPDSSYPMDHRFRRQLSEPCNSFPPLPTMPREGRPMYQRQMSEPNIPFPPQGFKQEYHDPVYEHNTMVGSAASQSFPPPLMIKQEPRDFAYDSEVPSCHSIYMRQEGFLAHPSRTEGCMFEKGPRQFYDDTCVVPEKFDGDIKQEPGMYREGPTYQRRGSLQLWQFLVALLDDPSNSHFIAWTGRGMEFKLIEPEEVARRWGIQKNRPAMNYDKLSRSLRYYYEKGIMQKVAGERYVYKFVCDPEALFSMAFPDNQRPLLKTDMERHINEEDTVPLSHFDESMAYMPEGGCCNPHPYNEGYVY
Summary of the method: as §1

Sequence | binding signal (FLI1) | binding signal (ELK1) | binding signal (GABPA) | binding signal (ERG) | binding signal (ELF1) | binding signal (EHF) | binding signal (SPI1) | binding signal (SPIB) | binding signal (ELK3) | binding signal (FEV) | binding signal (ETV5) | binding signal (SPIC) | binding signal (ELF4) | binding signal (ELK4) | binding signal (ETV2) | binding signal (ELF3) | binding signal (ETV1)
CCGGTT | 1.88 fold enrichment (6-mer frequency, TF over GST control) | 2.1 fold enrichment (6-mer frequency, TF over GST control) | 1.89 fold enrichment (6-mer frequency, TF over GST control) | 2.2 fold enrichment (6-mer frequency, TF over GST control) | 1.96 fold enrichment (6-mer frequency, TF over GST control) | 1.97 fold enrichment (6-mer frequency, TF over GST control) | 2.11 fold enrichment (6-mer frequency, TF over GST control) | 1.97 fold enrichment (6-mer frequency, TF over GST control) | 2.26 fold enrichment (6-mer frequency, TF over GST control) | 2.7 fold enrichment (6-mer frequency, TF over GST control) | 2.15 fold enrichment (6-mer frequency, TF over GST control) | 1.68 fold enrichment (6-mer frequency, TF over GST control) | 1.83 fold enrichment (6-mer frequency, TF over GST control) | 1.87 fold enrichment (6-mer frequency, TF over GST control) | 2.08 fold enrichment (6-mer frequency, TF over GST control) | 2.09 fold enrichment (6-mer frequency, TF over GST control) | 2.04 fold enrichment (6-mer frequency, TF over GST control)
CCCTGC | 1.11 fold enrichment (6-mer frequency, TF over GST control) | 1.22 fold enrichment (6-mer frequency, TF over GST control) | 1.12 fold enrichment (6-mer frequency, TF over GST control) | 1.21 fold enrichment (6-mer frequency, TF over GST control) | 1.26 fold enrichment (6-mer frequency, TF over GST control) | 1.17 fold enrichment (6-mer frequency, TF over GST control) | 1.2 fold enrichment (6-mer frequency, TF over GST control) | 1.16 fold enrichment (6-mer frequency, TF over GST control) | 1.18 fold enrichment (6-mer frequency, TF over GST control) | 1.14 fold enrichment (6-mer frequency, TF over GST control) | 1.18 fold enrichment (6-mer frequency, TF over GST control) | 1.25 fold enrichment (6-mer frequency, TF over GST control) | 1.38 fold enrichment (6-mer frequency, TF over GST control) | 1.21 fold enrichment (6-mer frequency, TF over GST control) | 1.05 fold enrichment (6-mer frequency, TF over GST control) | 1.12 fold enrichment (6-mer frequency, TF over GST control) | 1.22 fold enrichment (6-mer frequency, TF over GST control)
